Only some compounds are listed: those with a hit (about 21% of all), similar ones and a draw of the others.
SARS PLP yeast – SARS-CoV PLP inhibition in yeast. Potency, µM (top dose mostly 32.9 µM), for inactives: top-dose activity, positive = growth rescue, actives largely listed as activators. S. cerevisiae expressing SARS-CoV PLpro, growth rescue. 330,000 tested, 0.19% active; further: potency means the concentration at half of the fitted maximal effect; 0% is about no effect; nearly all actives have a fitted effect of over 55% in size
Pf growth 48h – P. falciparum growth inhibition at 48 hours (one generation) | P. falciparum luciferase growth in erythrocytes, 48 h | Potency, µM (series often up to 28.7 µM), inactives show at the highest dose activity change, negative = inhibition, hits mostly inhibitors | 310,000 tested, 5.9% active | AID 504832; active means well fitted inhibition curve with a large enough effect; inconclusive means small, poorly fitted or top-dose-only effect, or another doubt; inactive means no such curve, though single readings can be large or run the other way; further: potency means the concentration at half of the fitted maximal effect; on the % scale 0 is the no-effect control and ±100 the full control effect
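Luciferase-expressing P. falciparum in infected erythrocytes (2% hematocrit, 0.1% parasitemia final) in RPMI 1640/0.5% Albumax were exposed to compound for 48 hours at 37 C, 5% CO2; growth read as luminescence.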
NS1 inh – inhibitors of influenza NS1 protein function | Potency, µM (top dose mostly 46.1 µM), for inactives: top-dose activity, positive = more growth | AID 2326 | 270,000 tested, 0.4% active; further: potency means the concentration at half of the fitted maximal effect; actives are rising curves; nearly all actives have a fitted effect of over 50% in size
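S. cerevisiae expressing influenza A NS1, grown in glucose, washed, then diluted 1:100 into pH 6.0 -URA galactose medium with 23 nl compound. Growth recovery read as OD600; NS1-free strain serves as control.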
Shiga inhibitor – Shiga toxin inhibition. inhibition, % at 38.7 µM. Vero cells, Shiga toxin protein synthesis inhibition reporter. 290,000 tested, 9.2% active; in the data active means inhibition mostly above about 28%, no sharp cut-off; inactive means mostly below about 43%; further: 0% is about no effect
Pf growth 96h – P. falciparum growth inhibition at 96 hour, primary screen for plastid delayed-death inhibitors; P. falciparum luciferase reporter growth, 96 h; Potency, µM (doses to about 28.7 µM), for inactives: top-dose activity change, negative = inhibition, most hits filed as inhibitors; 320,000 tested, 6.9% active; AID 504834; active means well fitted inhibition curve with a large enough effect; inconclusive means small, poorly fitted or top-dose-only effect, or another doubt; inactive means no such curve, though single readings can be large or run the other way; further: potency means the concentration at half of the fitted maximal effect; on the % scale 0 is the no-effect control and ±100 the full control effect
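Two parasite generations (96 h, 37 C, 5% CO2) of compound exposure in infected erythrocytes (0.05% parasitemia, 2% hematocrit). Luciferase-reporter P. falciparum; decreased luminescence indicates inhibited growth, aimed at apicoplast-acting delayed death.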
CHX counter – affects cycloheximide protein synthesis inhibition readout, counter-screen. cell reporter, cycloheximide protein synthesis inhibition counterscreen. max response, %. 300,000 tested, 12% active; in the data active means max response mostly above about 13%, no sharp cut-off; inactive means mostly below about 14%; further: read at 38.3 µM for the half of the compounds with a filed dose; 0% is about no effect
Numbers without * were called inactive; ? = inconclusive; nt = not tested or not shown. Unless noted, the call rests on the fitted dose curve.

SMILES	SARS PLP yeast	Pf growth 48h	NS1 inh	Shiga inhibitor	Pf growth 96h	CHX counter
N#C/C(=C\c1ccc([N+](=O)[O-])cc1)c1ccccn1	-3%	-17%	nt	49*	1%	29*
O=C(N/C(=C\c1ccccc1)C(=O)N1CCN(CCO)CC1)c1ccccc1	-5%	4%	-1%	-5	-10%	-2
N/C(=N\OC(=O)Cc1ccc(Cl)cc1)c1ccncc1	-1%	?	-11%	28	4%	-2
N#C/C(=C\c1ccc(-c2ccc(C(=O)O)cc2)o1)C(=O)NCC1CCCO1 (stereo not given)	13%	6%	16%	-4	0%	8
Clc1ccccc1CN1CCN(/N=C/C=C/c2ccco2)CC1	-2%	-3%	1%	58*	25%	26*
CC(=O)C(C)Oc1ccc2c3c(c(=O)oc2c1C)CCCC3 (stereo not given)	-1%	9.3µM*	-121%	53	8.3µM*	12
Cc1c(C(=O)O)oc2ccc(S(=O)(=O)NCc3ccc(F)cc3)cc12	0%	-2%	-3%	9	22%	4
O=C1CC(N(CCc2ccccc2)C(=S)Nc2ccccc2)C(=O)N1c1ccccc1 (stereo not given)	1%	?	29%	15	3.3µM*	-2
CCc1ccc(NC(=S)N2CCN(C)CC2)cc1	-6%	61%	0%	61	-3%	25*
CCCSc1ccc([C@H]2N[C@@](C)(C(=O)OC)[C@H]3C(=O)N(C)C(=O)[C@@H]23)cc1	-1%	-7%	nt	nt	69%	nt
CCOc1ccc2nc(/N=C/c3c(C)[nH]n(-c4ccc(C)cc4)c3=O)sc2c1	-77%	61%	-16%	33	-9%	33*
COC(=O)c1ccc(C(=O)OC)c(NC(=O)CN2CCN(c3ccccc3)CC2)c1	?	-19%	-9%	-27	0%	-5
CC(C)NCCOCCOc1ccccc1F	5%	nt	7%	-4	-11%	-5
COc1ccc(C)cc1S(=O)(=O)Nc1ccc2c(c1)N(C(C)=O)CCC2	1%	?	nt	nt	?	nt
CC1=CC(C)[C@@H]2COC(c3ccc(O)cc3)[C@H]1C2C (stereo not given in full)	0%	?	-7%	-4	9.3µM*	-5
COC(c1ccccc1)c1c(-c2ccccc2)nn(C)c1Cl (stereo not given)	-3%	13µM*	-19%	-5	12µM*	1
Cc1ccc(S(=O)(=O)N2CCCOC2CNC(=O)C(=O)NCCc2c[nH]c3ccccc23)cc1 (stereo not given)	-5%	?	?	96*	13µM*	73*
COc1ccc(CC(=O)OCC(=O)N2CCc3ccccc32)cc1OC	2%	3%	nt	nt	-12%	nt
O=c1c2cccc(Cl)c2nc2n1Cc1ccccc1-2	-1%	73%	-4%	28	187%	18*
COc1cc(CCC(=O)Nc2cccc(S(=O)(=O)N(C)C)c2)cc(OC)c1OC	14%	28%	6%	-9	-17%	7
CCCC(c1nnnn1Cc1ccc(OC)cc1)N1CCC(C(N)=O)CC1 (stereo not given)	11%	-23%	?	-7	5%	-3
COc1ccc(CNC(=O)Nc2cccc(Cl)c2)cc1	5%	71%	1%	46*	10µM*	43*
O=C(Nc1ccc(N2CCOCC2)cc1)NC1CCCCC1	6%	?	-5%	67*	32%	18*
COCCn1c(SCC(=O)NC(C)c2ccccc2)nc2ccccc21 (stereo not given)	12%	-28%	-2%	-15	-16%	-10
S=c1[nH]nc(-c2ccc3ncccc3c2)n1-c1ccc2c(c1)OCCO2	-1%	-26%	nt	-3	?	9
Cc1ccc(N2C(=O)c3ccc(C(=O)N4CCN(c5ccccc5F)CC4)cc3C2=O)cc1	14%	5%	?	-11	9.3µM*	-3

Assay outcomes from PubChem BioAssay.
